# An excerpt weighted towards active compounds, which were near 2% of everything screened.
# IL2 activator: activators of IL-2 | IL-2 activation reporter assay, cell-based qHTS; stimulated with anti-CD3/CD4/CD28 beads; in transgenic mouse T cells | activation, % (series mostly up to about 46 µM) | AID 652025 | 0.065% of 360,000 active; in the data active means activation above about 50%; inconclusive means mostly about 30% to 49%
#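 Screening format: compound pinned onto unstimulated transgenic mouse T cells, 60 min incubation, then anti-CD3/anti-CD4/anti-CD28 bead stimulation for 18 hours at 37 degrees C, followed by EGFP and DsRed detection.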
# PKM2 activator: increases activity of human pyruvate kinase M2; 0.34% of 260,000 active; purified PKM2, Kinase-Glo ATP luminescence, activation; response scale: 0% is enzyme alone, no compound; Potency, µM (titrated, usually from 57.5 µM), usual class: activators; further: nearly all actives have a fitted effect of over 55% in size
#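 Kinase-Glo luminescence reports ATP generated from ADP (0.1 mM) and PEP (0.5 mM) by purified hPK-M2 after 1 h at room temperature, pH 7.2 imidazole buffer; intermediate enzyme activity allows detecting inhibitors and activators.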
# ClpP mod: qHTS Assay for Activators of ClpP | AID 651965, 2013 | purified B. subtilis ClpP, FRET peptide cleavage, 20 min | 1.9% of 340,000 active | Potency, µM (titrated, usually from 57.5 µM); active means well fitted falling curve with a large enough effect; inconclusive means small, poorly fitted or top-dose-only effect; inactive means no such curve, though single readings can be large or run the other way; further: the source files actives as falling curves though it sought activators and does not explain the sign; nearly all actives have a fitted effect of over 65% in size
# Target sequence (P80244 whole entry, looked up): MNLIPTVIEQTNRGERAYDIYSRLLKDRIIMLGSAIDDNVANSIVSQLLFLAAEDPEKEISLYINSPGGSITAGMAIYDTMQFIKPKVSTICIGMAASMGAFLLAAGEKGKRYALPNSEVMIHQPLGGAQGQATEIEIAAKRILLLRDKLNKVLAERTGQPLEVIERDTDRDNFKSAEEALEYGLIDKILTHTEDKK
#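 ClpP 10 microg/mL final, pH 8 Tris/KCl buffer with BSA, glycerol, Tween-20; compound pinned in; FRET-FV substrate; RT 20 min; Ex320/Em430; ΔFRET vs ADEP 5.8 microM, DMSO, no enzyme.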
# NPSR antag: blocks cAMP signaling of the human neuropeptide S receptor. Q6W5P4. CHO-NPSR cells, cAMP TR-FRET, antagonist mode. Potency, µM (top dose mostly 38.3 µM), hits mostly inhibitors. 1% of 220,000 active; further: nearly all actives have a fitted effect of over 50% in size
# Target sequence (Q6W5P4 whole entry, looked up): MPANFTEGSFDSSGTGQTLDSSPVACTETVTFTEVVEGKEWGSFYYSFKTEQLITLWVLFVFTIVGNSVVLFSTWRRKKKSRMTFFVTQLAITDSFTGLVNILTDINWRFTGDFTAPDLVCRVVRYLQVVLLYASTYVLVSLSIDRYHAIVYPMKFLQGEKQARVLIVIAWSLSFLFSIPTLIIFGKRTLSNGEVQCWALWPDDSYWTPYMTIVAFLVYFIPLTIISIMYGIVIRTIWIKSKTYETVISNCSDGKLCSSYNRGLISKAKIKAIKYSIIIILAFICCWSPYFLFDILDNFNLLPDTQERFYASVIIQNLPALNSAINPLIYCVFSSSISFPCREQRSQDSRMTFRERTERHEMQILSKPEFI
# A number is an active result; - = inactive; ? = inconclusive; . = no result shown; ! = a repeat was not active; [ ] = another dose, or the depositor's remark. Unless noted, the call rests on the fitted dose curve; in most records, active means well fitted curve in the direction sought with a large enough effect; inconclusive means small, poorly fitted or top-dose-only effect, or another doubt; inactive means no such curve, though single readings can be large; an effect the other way counts as inactive or inconclusive.
SMILES,IL2 activator,PKM2 activator,ClpP mod,NPSR antag
COCc1ccc(-c2c(-c3ccc(OC)cc3)oc(=O)c3cc(OC)c(OC)cc23)cc1,-,.,32µM,.
FC(F)Oc1ccc(NC(=S)N2CCN(Cc3ccccc3)CC2)cc1,-,-,8.91µM,-
CCn1ncc(NC(=S)NCCc2ccccc2)c1C(N)=O,-,-,.,-
COc1ccccc1NC(=O)c1ccccc1-c1ccccc1C(=O)O,-,-,-,.
COc1ccc(OC)c(-c2cc(C(=O)Nc3c(C)nn(Cc4ccc(Cl)cc4)c3C)no2)c1,-,-,35.5µM,?
O=C1CC(=O)NC(SCC(=O)Nc2ccccc2[N+](=O)[O-])=N1,-,-,-,.
O=c1[nH]nc(SCCS(=O)(=O)c2ccc(F)cc2)n1-c1ccccc1,-,-,-,-
CC(=O)c1ccc(N2CCN(C(=S)Nc3ccccc3F)CC2)cc1,-,-,-,-
COc1ccc(S(=O)(=O)N2CCN(C(=O)c3cccs3)CC2)cc1,-,14.1µM,-,-
C#CCOCCOCCOCCNc1nc(N2CCN(C(=O)[C@H](CCCCN)n3cc(C(N)COC(=O)C(F)(F)F)nn3)CC2)nc(N2CCN(C(=O)[C@H](CCCCN)n3cc(C(N)CC(C)C)nn3)CC2)n1 (stereo partly specified),.,-,.,-
CC(=O)c1cccc(NC(=O)c2ccc(-n3cncn3)c3ccoc23)c1,-,.,-,.
Cc1cccc(N2CCN(C(=O)c3cccs3)CC2)c1C,-,-[11.5 µM],-,.
Cn1cccc1-c1nc2ccccc2n1Cc1ccccc1,-,-,28µM,-
CCOC(=O)c1cc(-c2cc3ccccc3o2)nc2c1c(=O)[nH]c(=O)n2CCOC,-,-,7.1µM,?
Cn1c(=O)c2ccccc2n(Cc2ccccc2F)c1=O,-,-,-,-
Cc1nn2c(N3CCCC3)cc(C(C)C)nc2c1-c1ccccc1,-,-,35µM,-
O=C(C[n+]1ccc(-c2nnc3n2CCC3)cc1)c1ccc(Cl)cc1,-,-,31.6µM,-
COc1ccc(CCN(Cc2ccccn2)C(=S)Nc2ccccc2Cl)cc1OC,-,-,.,-
Cc1cc(C(F)F)n2ncc(C(=O)NCCc3ccc(Cl)cc3)c2n1,-,-,-,-
COc1ccc(-c2ccc(-c3noc(-c4ccc(OC)c(OC)c4)n3)c(OC)n2)cc1,.,-,.,-
Cc1ccc2oc(-c3ccco3)nc2c1,-,-,11.2µM!,-
O=C(/C=C/c1ccc(Cl)cc1)NCCCN1CCOCC1,-,-,-,.
CC(C)C(=O)Nc1ccc([N+](=O)[O-])cc1Br,-,-,35.5µM,-
Cc1cc(=O)oc2cc(OCC3CC(c4ccc(Cl)cc4)=NO3)ccc12 (stereo unspecified),-,-,28µM,-
Cc1cc(N2CCN(c3ccccn3)CC2)n2cc(-c3ccccc3)nc2n1,-,-,28µM,-
SMILES,IL2 activator,PKM2 activator,ClpP mod,NPSR antag
O=c1[nH]cnc2nc(-c3ccccc3)c(-c3ccccc3)nc12,-,-,28.2µM,-
CC1=CN2C(=N)/C(=C/c3ccco3)C(=O)N=C2S1,-,-,-,-
COc1ccc(/C=C2\C(=O)ON=C2c2ccccc2)cc1,-,.,.,.
COc1ccccc1CNC(=O)c1ccc(NS(=O)(=O)c2c(C)noc2C)cc1,-,-,-,-
Cc1ccc(NS(=O)(=O)c2c(C)nc3sccn3c2=O)cc1,-,10µM,-,.
Cc1cccc(C(=O)Nc2ccc(OCc3cc(=O)n4ccsc4n3)cc2)c1,.,.,-,.
COc1ccc2cc(CN(Cc3ccco3)Cc3nnnn3C3CCCCC3)c(=O)[nH]c2c1,-,-,-,?
C=CCn1c(-c2cccs2)nc2ccccc21,-,-,2.82µM,-
O=C(Nc1ccccn1)c1ccc(C(=O)c2ccccc2)cc1,-,.,.,.
Cc1c(C(=O)NCc2ccccc2)oc2c1-c1[nH]ncc1CC2,.,.,25.1µM,.
Cc1ccc(N2C(=O)c3cccc4c(N)ccc(c34)C2=O)c2cccnc12,317,-,-,-
COC(=O)c1[nH]c2ccc(Cl)cc2c1NC(=O)CCN1CCOCC1,-,-,?,-
COC(=O)c1ccc(C(/C=C/[C@@H](C)C(=O)NCCc2c[nH]c3ccccc23)NC(=O)OCc2ccccc2)cc1 (stereo partly specified),.,-,.,.
COc1ccc(C(=O)/C=C/C(=O)N(CC(=O)NC2CCCCC2)CC2CCCO2)c(O)c1 (stereo unspecified),-,7.94µM,-,?
O=C(Cc1cccc2ccccc12)NN=Cc1ccc2c(c1)CCC2,-,.,-,.
Cc1cc(=O)n2c3ccccc3n(CC(O)CN3CCCCC3)c2c1C#N (stereo unspecified),-,-,28µM,-
O=c1nc2c(-c3ccccc3F)n[nH]n2c2ccccc12,-,-,28µM,-
O=C(N/N=C/c1cn(-c2ccccc2)nc1-c1cccs1)c1ccc(Cl)cc1,-,-,31.6µM,-
CCOC(=O)c1[nH]c2cc3c(cc2c1NC(=O)CN1CCC2(CC1)OCCO2)OCO3,-,-,?,?
CCOC(=O)N1CCC(NC(=O)CC(NS(=O)(=O)c2ccc(Cl)cc2)c2ccco2)CC1 (stereo unspecified),-,-,32µM,-
O=C(c1ccc(NS(=O)(=O)c2cccc3cccnc23)cc1)N1CCCCC1,-,15.8µM,-,-
Cc1cc(Cl)ccc1NC(=O)CN1CCCC1,-,-,.,.
O=C(NCCc1ccccc1)c1cc(-c2ccccc2)nc2n[nH]c(-c3ccccc3)c12,.,.,28µM,.
O=S(=O)(c1ccc2c(c1)OCCO2)N1CCN(Cc2ccc3c(c2)OCO3)CC1,-,3.5µM,-,-
COc1ccc(-c2nc(C#N)c(N3CCN(c4ccccc4)CC3)o2)cc1,-,-,-,-
SMILES,IL2 activator,PKM2 activator,ClpP mod,NPSR antag
COc1ccc(C2Nc3ccccc3C(=O)N2c2ccc(C)cc2)cc1COc1ccccn1 (stereo unspecified),-,-,32µM,-
Cc1ccc(-c2nc3cc(N)ccc3o2)cc1,-,-,-,-
CCOC(=O)c1c(NC(=O)c2ccccc2N(C)S(=O)(=O)c2ccccc2)sc2c1CCCC2,-,-,12.6µM,-
C=CCN1C(=O)[C@@H]2Cc3c([nH]c4ccccc34)C(c3cc(OC)c(OC)c(OC)c3)N2C1=S (stereo partly specified),105,.,-,.
CCc1c(C(=O)NCc2ccccc2Cl)[nH]c(C)c1C(C)=O,-,-,-,-
Cc1cccc(C(=O)Nc2ccc(NC(=O)Cc3ccc(Cl)cc3)cc2)c1,-,-,32µM,-
COc1cc(OC)c(-c2nnc(-c3ccc(OC)c(OC)c3OC)o2)cc1OC,-,-,28.2µM,-
COc1ccc(CN2CCN(S(=O)(=O)c3ccc(C)cc3)CC2)cc1Br,-,-,-,-
Cc1ccc(NC(=O)c2cc3cc(OC(F)(F)F)ccc3[nH]2)cc1,-,-,-,-
CCC(CC)NC(=O)c1nn(Cc2ccccc2)c(=O)c2ccccc12,-,-,.,.
COc1ccccc1CNC(=O)c1ccc(NS(C)(=O)=O)cc1,-,-,-,-
CCOC(=O)C1=C(C)Nc2nnnn2C1c1cccc(OC)c1OC (stereo unspecified),-,16µM,-,-
O=C(O)/C(=C\c1ccc(Cl)c([N+](=O)[O-])c1)c1ccc(S(=O)(=O)N2CCCCC2)s1,-,-,28µM,-

# From PubChem
